Activity data for 32 molecules are collected here from PubChem BioAssay AID651642 (Sanford-Burnham Center for Chemical Genomics, 2012).

Calls of active or inactive are those of the source.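 The calls were made as follows: active = average half-effect concentration of 10 µM or less in every one of the four cell panels; inactive = the rest.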

The assay has as its system HL-1. Kind of assay: cardiomyocyte survival under oxidative or metabolic stress – cell-based, panel, H9c2 and HL-1, H2O2, 2-deoxyglucose, ATP luminescence, SAR follow-up (AID 651642).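 Also: plate controls were H2O2 plus DMSO for no effect and cells kept without H2O2 for full effect.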 The conditions noted are these: H9c2/HL-1 cardiomyocyte H2O2 oxidative damage, mean of runs; activity: with H2O2, at 0.154 µM; outcome: with H2O2.
On to `COc1cc(-c2cc(C(=O)NCC(=O)Nc3ccc(C(C)=O)cc3)c3cc(F)ccc3n2)cc(OC)c1OC`, for which the activity was 1.92% (active).

Consider `COC(=O)CNC(=O)c1cccc(NC(=O)c2cc(-c3cc(OC)c(OC)c(OC)c3)nc3ccccc23)c1`, for which the activity was -1.7% (active).

For the molecule `COc1cc(-c2cc(C(=O)NCC(=O)Nc3cccc(C(C)=O)c3)c3ccccc3n2)cc(OC)c1OC`, the activity is -2.38% (active).

For the molecule `CCOC(=O)c1cccc(NC(=O)c2cc(-c3cc(OC)c(OC)c(OC)c3)nc3cc(Cl)ccc23)c1`, the activity was 1.44% (inactive).

With `COc1cc(-c2cc(C(=O)Nc3cccc(C(=O)NC4CC4)c3)c3ccccc3n2)cc(OC)c1OC`, the activity was -0.15% (active).

Consider `COc1cc(-c2cc(C(=O)NCC(=O)Nc3cccc(C(C)=O)c3)c3cc(F)ccc3n2)cc(OC)c1OC`, for which the activity was -0.68% (active).

As for `COc1ccc2c(c1OC)C(=O)N1c3ccccc3C(=O)N(Cc3cccc(F)c3)C21` (configuration not stated), the activity is 0.0397% (inactive).

As for `CCOC(=O)c1cccc(NC(=O)c2cc(-c3cc(OC)c(OC)c(OC)c3)nc3ccc(OC)cc23)c1`, the activity was 8.27% (inactive).

Turning to `COc1cc(-c2cc(C(=O)NCC(=O)Nc3ccc(C(C)=O)cc3)c3ccccc3n2)cc(OC)c1OC`, the activity was 0.684% (inactive).

For `CCOC(=O)c1cccc(NC(=O)c2cc(-c3cc(OC)c(OC)c(OC)c3)nc3ccc(F)cc23)c1`, the activity was 5.11% (active).

Turning to `COC(=O)CNC(=O)c1cc(-c2cc(OC)c(OC)c(OC)c2)nc2ccccc12`, the activity is -2.8% (inactive).

With `COc1ccc2c(c1OC)C(=O)N1c3ccccc3C(=O)N(Cc3ccc(C)cc3C)C21` (configuration not stated), the activity is -0.945% (inactive).

For the molecule `COc1cc(-c2cc(C(=O)NCC(=O)Nc3cccc(C(C)=O)c3)c3cc(C)ccc3n2)cc(OC)c1OC`, the activity was 0.0397% (inactive).

For `COc1cc(-c2cc(C(=O)Nc3cccc(C#N)c3)c3ccccc3n2)cc(OC)c1OC`, the activity was 0.75% (inactive).

In the case of `COc1cc(-c2cc(C(=O)Nc3cccc(C(=O)Nc4ccccc4)c3)c3ccccc3n2)cc(OC)c1OC`, the activity was -3.29% (inactive).

On to `COc1ccc2c(c1OC)C(=O)N1c3ccccc3C(=O)N(Cc3cccc(C)c3)C21` (configuration not stated), for which the activity was -2.16% (inactive).

For `COc1cc(-c2cc(C(=O)Nc3cccc(-c4nn[nH]n4)c3)c3ccccc3n2)cc(OC)c1OC`, the activity is -2.86% (inactive).

Consider `COc1cc(-c2cc(C(=O)Nc3cccc(C(N)=O)c3)c3ccccc3n2)cc(OC)c1OC`, for which the activity is -0.415% (active).

On to `COc1ccc2c(c1OC)C(=O)N1c3ccccc3C(=O)N(Cc3cccc(Br)c3)C21` (configuration not stated), for which the activity was 0.759% (inactive).

With `COc1cc(-c2cc(C(=O)Nc3cccc(C(C)=O)c3)c3cc(Br)ccc3n2)cc(OC)c1OC`, the activity is 1.55% (inactive).

On to `COc1ccccc1CN1C(=O)c2ccccc2N2C(=O)c3c(ccc(OC)c3OC)C12` (configuration not stated), for which the activity is 1.25% (inactive).

For the molecule `COc1ccc2nc(-c3cc(OC)c(OC)c(OC)c3)cc(C(=O)NCC(=O)Nc3cccc(C(C)=O)c3)c2c1`, the activity was -0.983% (active).

As to `CCOC(=O)c1cccc(NC(=O)c2cc(-c3cc(OC)c(OC)c(OC)c3)nc3ccc(C)cc23)c1`, the activity is 4.25% (inactive).

In the case of `COc1ccc2c(c1OC)C(=O)N1c3ccccc3C(=O)N(Cc3ccccc3Br)C21` (configuration not stated), the activity was -0.68% (inactive).

Take `COc1cc(-c2cc(C(=O)NCC(=O)Nc3ccc(C(C)=O)cc3)c3cc(C)ccc3n2)cc(OC)c1OC`: the activity is 4.62% (active).

As to `COc1ccc2c(c1OC)C(=O)N1c3ccccc3C(=O)N(Cc3ccccc3F)C21` (configuration not stated), the activity is 4.24% (inactive).

`COc1ccc2nc(-c3cc(OC)c(OC)c(OC)c3)cc(C(=O)NCC(=O)Nc3ccc(C(C)=O)cc3)c2c1`: the activity was -1.7% (active).

In the case of `CCNC(=O)c1cccc(NC(=O)c2cc(-c3cc(OC)c(OC)c(OC)c3)nc3ccccc23)c1`, the activity was -0.0361% (active).

Consider `COc1ccc2c(c1OC)C(=O)N1c3ccccc3C(=O)N(Cc3ccccc3)C21` (configuration not stated), for which the activity is -5.45% (inactive).

Take `CCOC(=O)c1cccc(NC(=O)CNC(=O)c2cc(-c3cc(OC)c(OC)c(OC)c3)nc3ccc(C)cc23)c1`: the activity was -1.48% (active).

Consider `COc1ccc2c(c1OC)C(=O)N1c3ccccc3C(=O)N(Cc3ccc(F)cc3)C21` (configuration not stated), for which the activity is -2.95% (inactive).

As to `COc1ccc2c(c1OC)C(=O)N1c3ccccc3C(=O)N(Cc3cccc(Cl)c3Cl)C21` (configuration not stated), the activity is 4.4% (inactive).
